VLA-4 inh = inhibition in a human VLA-4 binding assay; inhibition, % (about 7 µM as worked out from the volumes in the protocol); P13612; actives 0.2% (n = 330,000); VLA-4 expressing cells, ligand binding flow cytometry; in the data active = inhibition above about 50%
Target sequence (P13612 whole entry, looked up): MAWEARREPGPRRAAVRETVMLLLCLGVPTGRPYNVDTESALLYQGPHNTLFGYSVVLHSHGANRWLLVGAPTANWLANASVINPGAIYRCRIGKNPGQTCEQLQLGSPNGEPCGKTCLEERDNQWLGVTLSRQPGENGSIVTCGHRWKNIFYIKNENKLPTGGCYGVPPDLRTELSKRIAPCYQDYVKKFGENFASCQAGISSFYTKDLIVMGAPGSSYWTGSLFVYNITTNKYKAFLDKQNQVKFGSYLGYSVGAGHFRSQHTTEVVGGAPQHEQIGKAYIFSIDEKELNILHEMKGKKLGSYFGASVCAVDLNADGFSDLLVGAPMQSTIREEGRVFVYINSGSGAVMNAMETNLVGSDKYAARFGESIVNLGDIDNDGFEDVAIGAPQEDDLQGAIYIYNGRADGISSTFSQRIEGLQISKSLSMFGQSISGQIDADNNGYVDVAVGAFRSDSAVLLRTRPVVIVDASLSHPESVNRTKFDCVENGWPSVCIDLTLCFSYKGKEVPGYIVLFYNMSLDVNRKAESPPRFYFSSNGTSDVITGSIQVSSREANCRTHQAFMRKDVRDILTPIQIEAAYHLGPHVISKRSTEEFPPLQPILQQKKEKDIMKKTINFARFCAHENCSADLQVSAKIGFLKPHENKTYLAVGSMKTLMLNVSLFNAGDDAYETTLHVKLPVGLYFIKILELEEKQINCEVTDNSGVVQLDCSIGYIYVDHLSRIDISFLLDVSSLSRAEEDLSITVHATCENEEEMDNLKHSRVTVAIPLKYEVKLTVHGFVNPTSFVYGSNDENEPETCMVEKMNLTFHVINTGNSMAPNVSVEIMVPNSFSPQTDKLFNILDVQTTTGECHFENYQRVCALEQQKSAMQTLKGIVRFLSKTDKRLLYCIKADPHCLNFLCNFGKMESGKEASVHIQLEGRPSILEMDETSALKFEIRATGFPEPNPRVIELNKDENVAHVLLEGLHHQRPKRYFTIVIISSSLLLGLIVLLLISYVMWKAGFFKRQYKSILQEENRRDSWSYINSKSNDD
MEP2-GFP yeast = yeast TOR pathway MEP2-GFP modulation. GFP response vs DMSO, % at 10 µM. actives 0.51% (n = 330,000). S. cerevisiae MEP2-GFP strain, flow cytometry GFP, 3 h; 100% = DMSO control level. AID 2016;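 active = GFP response versus DMSO above a set limit, roughly screen mean plus 3 SD, cut at about 180% in these data; inconclusive = fewer than 70 cells counted for a yeast strain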;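 also: median GFP fluorescence of the barcode-gated MEP2-GFP cells per well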
AGP1 TOR yeast = yeast TOR pathway AGP1-GFP modulation. S. cerevisiae AGP1-GFP multiplex flow cytometry, 3 h; GFP as percent of DMSO wells. GFP response vs DMSO, % at 10 µM. actives 0.02% (n = 320,000). AID 2066;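 active = GFP response relative to DMSO above a set limit, near screen average plus 3 SD, cut at about 150% in these data; inconclusive = fewer than 70 cells counted for the yeast strain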;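 also: median GFP channel fluorescence of the gated AGP1 strain per well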
LAP4 TOR yeast = modulators of TOR pathway LAP4-GFP in S. cerevisiae | S. cerevisiae LAP4-GFP multiplex, flow cytometry GFP, 3 h; median GFP as percent of DMSO wells | GFP response vs DMSO, % at 10 µM | actives 0.34% (n = 320,000) | AID 2023;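 active = GFP response vs DMSO above a set limit, about the screen mean plus 3 SD, cut at about 150% in these data; inconclusive = under 70 cell events counted for the yeast strain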
RPL19A TOR yeast = yeast TOR pathway RPL19A-GFP modulation; S. cerevisiae RPL19A-GFP strain, flow cytometry, 3 h; active compounds read low; AID 2025; actives 0.3% (n = 330,000); percent response vs DMSO, % at 10 µM;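 active = percent response vs DMSO below 50%; inconclusive = fewer than 70 events counted for the yeast strain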;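 also: median channel GFP fluorescence of the barcoded RPL19A-GFP strain; ratio of sample median GFP to plate DMSO average so 100% = DMSO; lower means less RPL19A-GFP as with rapamycin TOR inhibition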
CIT2-GFP yeast = yeast TOR pathway CIT2-GFP modulation; S. cerevisiae CIT2-GFP strain, flow cytometry, 3 h; 100 means same as DMSO wells; GFP response vs DMSO, % at 10 µM; actives 0.065% (n = 320,000);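 active = GFP response relative to DMSO above a set limit, near the screen mean plus 3 SD, cut at about 150% in these data; inconclusive = Fewer than 70 cells measured for a yeast strain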;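 also: ratio of well median GFP fluorescence to mean of DMSO wells on the plate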
* = called active by the depositor; ? = inconclusive; nt = not tested or not shown; [ ] = dose if it differs, or a comment. Compounds with a hit are over-represented: about 1.1% of the library has one in this group of screens.

SMILES | VLA-4 inh | MEP2-GFP yeast | AGP1 TOR yeast | LAP4 TOR yeast | RPL19A TOR yeast | CIT2-GFP yeast
COc1ccc(S(=O)(=O)Nc2ccc(NC(C)=O)cc2)cc1Br | 29 | 94 | 98 | 96 | 96 | 97
Cc1nc(Nc2cnc(/C=C/c3cc(C(=O)Nc4cccc(C(F)(F)F)c4)ccc3C)cn2)cc(N2CCNCC2)n1 | -85 | 198*[may fluoresce violet] | 12 | 107 | 45*[may fluoresce violet] | ?
NC(=O)c1nsc(C(=O)N(CC(=O)NCc2ccccc2)c2ccc(F)cc2)c1N | 3 | 309*[may fluoresce violet] | 72 | 87 | 64 | ?
COc1cccc(NC(=O)CN(C)S(=O)(=O)c2ccc3[nH]c(=O)oc3c2)c1 | -14 | 102 | 106 | 107 | 99 | 107
COc1ccc(NC(=O)NCCCCc2ccccc2)c(OC)c1 | -12 | 94 | 91 | 92 | 98 | 90
O=C(Cc1ccc(-c2ccccc2)cc1)Nc1ccccc1 | 7 | 326*[may fluoresce violet] | 19 | 95 | 56 | ?
CCN(CC)C(=O)Cn1nc(-c2ccc(Cl)cc2)c2ccccc2c1=O | -3 | 107 | 102 | 97 | 103 | 101
Cc1ccc(NC(=O)C2CCN(C(=O)c3ccccc3C)CC2)cc1 | 33 | 103 | 97 | 90 | 102 | 107
Cc1cccc(NC(=O)C2CCCN2C(=O)OCC(C)C)c1 (configuration not stated) | 1 | 231*[may fluoresce violet] | 24 | 95 | 58 | ?
Cc1cc(C)c(C)c(OCC(O)CN2CCN(c3ccccn3)CC2)c1 (configuration not stated) | 19 | 106 | 101 | 98 | 101 | 101
O=c1[nH]ncc2c3ccccc3n(Cc3ccc(F)cc3)c12 | 4 | 235*[may fluoresce violet] | ? | 62 | 61 | ?
Clc1ccccc1Nc1nc(-c2cccnc2)cs1 | 20 | 210*[may fluoresce violet] | ? | 82 | 43*[may fluoresce violet] | ?
Cc1ccc(S(=O)(=O)NCCCCCC(=O)Nc2c(C)n(C)n(-c3ccccc3)c2=O)cc1 | -11 | 251*[may fluoresce violet] | ? | 62 | 37*[may fluoresce violet] | ?
CC(C)c1nc2cc(C(=O)N(C)Cc3ccc(F)cc3)ccc2o1 | 5 | 96 | 93 | 94 | 91 | 98
Cc1ccc(S(=O)(=O)N2CCN(C(=O)CC(C)n3cncn3)CC2)cc1C (configuration not stated) | 8 | 100 | 102 | 95 | 109 | 105
Cc1cc(C)n(-c2nc(N(c3ccccc3)c3ccccc3)nc(-n3nc(C)cc3C)n2)n1 | 24 | 96 | 101 | 98 | 96 | 98
Cc1cc(NC(=O)c2ccc(Br)o2)ccc1NC(=O)c1ccco1 | 3 | 238*[may fluoresce violet] | ? | 70 | 45*[may fluoresce violet] | ?
CCOC(=O)CNc1nc(C#N)nc(N2CCOCC2)n1 | -6 | 192*[may fluoresce violet] | ? | 89 | 45*[may fluoresce violet] | ?
CSCC[C@H](NC(=O)c1cccs1)c1nnc2ccccn12 | -4 | 91 | 91 | 89 | 94 | 93
Cc1cc(C)n(C(=O)/C(C#N)=N\Nc2ccccc2[N+](=O)[O-])n1 | 12 | 134 | 105 | 183* | 94 | 90
Oc1c(Br)cc(Br)cc1C=NCc1ccccc1 | 17 | 97 | 93 | 151* | 101 | 80
COc1ccc(N2CCN(C(=O)CCc3nnc4ccc(N5CCCC5)nn34)CC2)cc1 | 7 | 190* | 70 | 104 | 69 | 127
COC(=O)n1c(SC)nc2ccccc21 | 12 | 106 | 96 | 93 | nt | 110
O=C1/C(=C/c2ccc(N3CCCC3)cc2)NC(=S)N1C1CC1 | -174 | 329*[may fluoresce violet] | ? | 83 | 42*[may fluoresce violet] | ?
COc1ccc(CCN(C)C(=O)Cn2c(=O)oc3ccccc32)cc1OC | 10 | 100 | 90 | 87 | 100 | 96
Cc1ccc(OCc2cc(C(=O)N(C)Cc3cnc4ccccn34)no2)cc1C | 3 | 106 | 97 | 84 | 97 | 95
O=C(Nc1ccc(N2CCOCC2)cc1N1CCOCC1)c1cccc([N+](=O)[O-])c1 | 0 | 104 | 99 | 85 | 119 | 104
O=C(COc1cc2oc(=O)c3c(c2cc1Cl)CCC3)NCC(O)c1ccccc1 (configuration not stated) | -4 | 98 | 106 | 100 | 106 | 109

Bioassay records (PubChem)
